PubChem BioAssay (NCATS)
Values without a mark were called inactive. Records with an inconclusive call do not appear. The source made the active and inactive calls. Unless noted, calls come from the whole dose curve; as a rule, active = well fitted curve in either direction with a large enough effect (not every such curve was filed as active); inconclusive = small, poorly fitted or top-dose-only effect, or another doubt; inactive = flat fitted curve, though single readings scatter.

Assays:
[1] = target: Lysosomal acid glucosylceramidase (Homo sapiens) (UniProt P04062); assay: Glucocerebrosidase-p2 (AID 348; in the data active = potency below about 10 µM; note: potency is the fitted concentration of half-maximal effect); conditions: purified GBA, blue fluorogenic substrate, 40 min
Lysosomal acid glucosylceramidase (Homo sapiens), sequence (P04062 whole entry, looked up): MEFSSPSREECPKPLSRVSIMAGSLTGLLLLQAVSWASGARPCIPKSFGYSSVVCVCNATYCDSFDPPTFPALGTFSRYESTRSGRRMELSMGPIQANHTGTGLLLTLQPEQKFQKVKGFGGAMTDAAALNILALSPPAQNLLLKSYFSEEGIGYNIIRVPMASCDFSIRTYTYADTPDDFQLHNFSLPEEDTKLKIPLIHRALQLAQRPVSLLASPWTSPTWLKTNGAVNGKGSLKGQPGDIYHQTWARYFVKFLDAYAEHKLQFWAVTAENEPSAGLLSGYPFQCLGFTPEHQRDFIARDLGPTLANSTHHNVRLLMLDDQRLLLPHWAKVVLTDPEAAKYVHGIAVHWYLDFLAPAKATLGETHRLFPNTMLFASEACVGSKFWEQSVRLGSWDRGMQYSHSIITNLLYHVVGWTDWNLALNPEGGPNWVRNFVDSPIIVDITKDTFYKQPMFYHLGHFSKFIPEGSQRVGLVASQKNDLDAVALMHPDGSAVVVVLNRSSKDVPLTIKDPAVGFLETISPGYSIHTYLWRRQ
Procedure, shortened: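 Normal human glucocerebrosidase (0.2 nM) with blue fluorogenic substrate (80 uM final) in citrate/phosphate pH 5.9 with 10mM sodium taurocholate, 0.01% tween-20; 40 min RT, NaOH/glycine stop; fluorescence Ex 365/Em 440; AC50 from a titration from 0.6 nM upwards.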

[2] = AP1 Signaling Pathway (AID 357); conditions: ME-180 AP-1-bla reporter, EGF-induced, beta-lactamase ratio, 5 h; at 7.69 µM (top of the series) unless noted;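 note: ME-180 reporter cells stimulated with EGF at its EC50 level; % is set by controls: 0 for no effect and ±100 for the full control effect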
Procedure, shortened: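 Modulation of EGF-driven AP-1 transcription was assessed with a beta-lactamase reporter in ME-180 cells. Compound and EC50 EGF were co-incubated 5 hours at 37 °C before 2.5-hour CCF4 loading at room temperature and dual-emission reading.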

[3] = target: Cytochrome P450 1A2 (Homo sapiens) (UniProt P05177); assay: p450-cyp1a2 (AID 410; calls by dose curve; note: potency is the fitted concentration of half-maximal effect); conditions: recombinant CYP1A2, luciferin-ME demethylation, luminescence; series mostly up to 57 µM
Cytochrome P450 1A2 (Homo sapiens), sequence (P05177 whole entry, looked up): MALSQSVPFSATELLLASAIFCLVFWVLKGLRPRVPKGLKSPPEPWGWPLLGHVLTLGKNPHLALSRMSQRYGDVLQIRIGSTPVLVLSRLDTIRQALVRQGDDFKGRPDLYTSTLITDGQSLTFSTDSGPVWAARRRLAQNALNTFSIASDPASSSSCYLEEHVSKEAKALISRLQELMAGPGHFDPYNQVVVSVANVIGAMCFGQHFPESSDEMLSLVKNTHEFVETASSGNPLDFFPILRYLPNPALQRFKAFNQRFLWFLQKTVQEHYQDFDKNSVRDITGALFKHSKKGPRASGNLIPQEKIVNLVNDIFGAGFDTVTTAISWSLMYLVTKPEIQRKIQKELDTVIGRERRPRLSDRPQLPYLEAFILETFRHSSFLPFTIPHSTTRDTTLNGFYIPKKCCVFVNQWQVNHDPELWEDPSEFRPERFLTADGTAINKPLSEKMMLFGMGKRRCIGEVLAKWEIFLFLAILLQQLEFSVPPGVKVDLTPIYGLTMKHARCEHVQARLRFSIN
Procedure, shortened: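 20nM CYP1A2, 100uM Luciferin-ME (=Km), 100mM KPO4; cpd 10 min RT; +NADPH regen, 60 min RT; stop/detect 20 min; luminescence. Normalized to furafylline 57 uM = full inhibition.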

[4] = NFAT Signaling Pathway (AID 444); conditions: Jurkat NFAT-bla M1, carbachol, beta-lactamase ratio, 5 h; at 7.69 µM (top of the series) unless noted;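 note: carbachol stimulus at about its EC50 of 1 µM final; % is set by controls: 0 for no effect and ±100 for the full control effect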
Procedure, shortened: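 Jurkat cells carrying an NFAT-driven β-lactamase reporter and co-transfected muscarinic M1 receptor were treated with compound plus carbachol (1 uM final, an EC50 level) for 5 h at 37 °C. CCF4 loading followed for 1 h at RT; 460/530 nm ratio gave %activity.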

[5] = Stat Signaling Pathway (AID 446); conditions: ME-180 SIE beta-lactamase reporter, IL-6 stimulated, 5 h; at 7.69 µM (top of the series) unless noted;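 note: ME-180 cervical cancer cells given 40 pM IL-6 alongside compound; SIE-controlled beta-lactamase reporter measured as 460/530 nm FRET emission ratio; % is set by controls: 0 for no effect and ±100 for the full control effect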
Procedure, shortened: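 FRET read-out (405 nm excitation, 460/530 nm emission) of a beta-lactamase reporter under a STAT-inducible element in ME-180 cervical carcinoma cells. Cells with compound receive 40 pM IL-6 for 5 h. Values are normalised to AC90 stimulation and AC90 JAK-inhibitor controls.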

[6] = target: Glucocorticoid receptor (Homo sapiens) (UniProt P04150); assay: GR-GFP Redistribution (AID 450;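 active = compounds whose dose series gives a full or clear partial fitted curve of increased nuclear translocation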; note: potency is the fitted concentration of half-maximal effect); conditions: U2OS GR-GFP nuclear translocation, laser cytometry, 2 h
Glucocorticoid receptor (Homo sapiens), sequence (P04150 whole entry, looked up, the tested form may be a part): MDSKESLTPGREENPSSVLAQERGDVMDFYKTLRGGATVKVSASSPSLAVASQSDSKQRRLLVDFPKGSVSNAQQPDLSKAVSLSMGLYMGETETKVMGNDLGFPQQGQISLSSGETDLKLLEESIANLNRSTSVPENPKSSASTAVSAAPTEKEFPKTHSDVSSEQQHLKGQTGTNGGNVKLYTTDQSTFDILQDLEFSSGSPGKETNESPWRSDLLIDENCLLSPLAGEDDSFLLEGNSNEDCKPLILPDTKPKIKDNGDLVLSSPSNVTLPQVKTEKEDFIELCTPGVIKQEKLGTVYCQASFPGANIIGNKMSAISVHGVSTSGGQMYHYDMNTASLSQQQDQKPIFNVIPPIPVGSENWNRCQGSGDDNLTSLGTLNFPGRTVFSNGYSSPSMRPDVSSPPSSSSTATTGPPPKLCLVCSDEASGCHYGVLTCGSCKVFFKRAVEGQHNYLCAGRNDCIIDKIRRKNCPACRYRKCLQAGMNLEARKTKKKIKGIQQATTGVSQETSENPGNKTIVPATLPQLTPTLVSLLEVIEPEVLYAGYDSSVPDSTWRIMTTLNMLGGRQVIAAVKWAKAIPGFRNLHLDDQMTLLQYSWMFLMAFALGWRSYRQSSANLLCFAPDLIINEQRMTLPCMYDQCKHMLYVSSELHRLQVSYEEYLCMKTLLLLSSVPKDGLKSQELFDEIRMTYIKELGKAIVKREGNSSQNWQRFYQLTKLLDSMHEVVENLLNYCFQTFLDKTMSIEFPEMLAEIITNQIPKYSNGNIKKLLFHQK

[7] = target: Glucocorticoid receptor (Homo sapiens) (UniProt P04150); assay: GR-EFC Redistribution (AID 451; calls by dose curve; note: potency is the fitted concentration of half-maximal effect); conditions: CHO-K1 GR-EFC translocation, beta-gal luminescence, 2 h
Procedure, shortened: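 CHO-K1 cells stably expressing nuclear-localized β-gal enzyme acceptor and GR fused C-terminally to the enzyme donor fragment; ligand-driven nuclear translocation restores β-gal by complementation. Compounds titrated up to 46 uM final, 2 h at 37 °C; luminescence read.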

[8] = target: Mitogen-activated protein kinase 10 (Mus musculus) (UniProt Q61831); assay: JNK3 AlphaScreen Assay (AID 530); conditions: JNK3 lysate, c-Jun phosphorylation; series mostly up to 57.1 µM;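 note: kinase came from lysate of stimulated human HepG2 cells; signal reports phosphorylation of biotinylated GST-cJun 1-79 at Ser73 with 10 µM ATP; % is set by controls: 0 for no effect and ±100 for the full control effect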
Procedure, shortened: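 Biotinylated GST-cJun(1-79) served as substrate for JNK3 in HepG2 lysates stimulated with IL-1beta and TNF-alpha. ATP was 10 uM final, pH 7.6. Ser73 phosphorylation was quantified by AlphaScreen (680 nm excitation).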

[9] = target: 3',5'-cyclic-AMP phosphodiesterase 4B (Homo sapiens) (UniProt Q07343); assay: qHTS Assay for Inhibitors of PDE-IV (AID 607; active = well fitted activation curve with a large enough effect in the main read-out, with a control signal flat, not every such curve was filed as active; note: % of control where 0% means no effect); conditions: HEK293 ACTOne CNG channel cells, membrane potential fluorescence; series mostly up to 22.9 µM
3',5'-cyclic-AMP phosphodiesterase 4B (Homo sapiens), sequence (Q07343 whole entry, looked up): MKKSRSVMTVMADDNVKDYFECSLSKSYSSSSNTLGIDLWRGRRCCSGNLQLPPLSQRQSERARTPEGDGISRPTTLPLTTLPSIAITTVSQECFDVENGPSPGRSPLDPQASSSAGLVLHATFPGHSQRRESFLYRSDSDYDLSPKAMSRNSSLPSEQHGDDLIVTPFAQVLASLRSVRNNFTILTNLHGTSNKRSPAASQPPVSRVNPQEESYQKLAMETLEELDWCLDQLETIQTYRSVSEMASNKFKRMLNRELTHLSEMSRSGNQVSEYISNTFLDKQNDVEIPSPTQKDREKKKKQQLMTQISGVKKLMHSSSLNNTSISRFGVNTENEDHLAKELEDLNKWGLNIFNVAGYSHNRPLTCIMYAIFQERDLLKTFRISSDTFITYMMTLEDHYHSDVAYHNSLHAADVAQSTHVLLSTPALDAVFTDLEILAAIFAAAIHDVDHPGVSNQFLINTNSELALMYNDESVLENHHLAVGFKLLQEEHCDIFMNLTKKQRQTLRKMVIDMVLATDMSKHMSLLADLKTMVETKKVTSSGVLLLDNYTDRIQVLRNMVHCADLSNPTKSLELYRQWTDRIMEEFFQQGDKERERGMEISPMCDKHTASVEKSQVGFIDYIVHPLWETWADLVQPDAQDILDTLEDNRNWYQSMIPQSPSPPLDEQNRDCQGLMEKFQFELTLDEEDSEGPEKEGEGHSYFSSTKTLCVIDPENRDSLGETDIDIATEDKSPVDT
Procedure, shortened: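 Cell-based read-out of cAMP via a modified cyclic nucleotide-gated channel and membrane potential dye (535/590 nm) in HEK293 cells expressing PDE4 endogenously. Compounds tested up to 22.9 uM final; 100 uM RO 20-1724 reference.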

[10] = target: Cytochrome P450 3A4 (Homo sapiens) (UniProt P08684); assay: qHTS Assay for Activators of Cytochrome P450 3A4 (AID 885; active = well fitted curve in the direction sought with a large enough effect; an effect the other way counts as inactive or inconclusive; note: nearly all actives have a fitted effect of over 65% in size); conditions: recombinant CYP3A4, Luciferin-PPXE luminescence, 60 min; series mostly up to 57.1 µM
Cytochrome P450 3A4 (Homo sapiens), sequence (P08684 whole entry, looked up): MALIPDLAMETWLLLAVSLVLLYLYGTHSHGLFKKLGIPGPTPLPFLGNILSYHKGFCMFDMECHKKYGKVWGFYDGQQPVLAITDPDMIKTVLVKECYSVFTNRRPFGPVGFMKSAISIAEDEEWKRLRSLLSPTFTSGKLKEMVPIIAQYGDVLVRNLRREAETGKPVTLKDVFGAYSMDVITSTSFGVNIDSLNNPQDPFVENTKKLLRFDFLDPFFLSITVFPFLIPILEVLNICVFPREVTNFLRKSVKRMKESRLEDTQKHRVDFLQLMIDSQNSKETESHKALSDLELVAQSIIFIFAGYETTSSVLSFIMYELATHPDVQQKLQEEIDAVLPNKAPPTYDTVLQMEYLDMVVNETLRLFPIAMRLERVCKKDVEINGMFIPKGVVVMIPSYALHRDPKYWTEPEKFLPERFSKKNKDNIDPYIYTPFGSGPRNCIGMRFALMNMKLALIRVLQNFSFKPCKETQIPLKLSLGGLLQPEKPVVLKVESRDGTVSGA
Procedure, shortened: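 Luminescent readout of luciferin formed from 25 uM Luciferin-PPXE (KM level) by 20 nM CYP3A4 in 200 mM KPO4, with 60 min NADPH-driven reaction at room temperature after 10 min compound exposure. Ketoconazole (57 uM) defined 100% inhibition.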

[11] = Primary qHTS for small molecule stabilizers of the endoplasmic reticulum resident proteome: Secreted ER Calcium Modulated Protein (SERCaMP) assay (AID 1508630; active = well fitted curve in the direction sought with a large enough effect; an effect the other way counts as inactive or inconclusive; note: % is set by controls: 0 for no effect and ±100 for the full control effect); conditions: SH-SY5Y GLuc-SERCaMP (Gaussia luciferase released on ER calcium loss) secretion, thapsigargin, luminescence; series mostly up to 38.4 µM
Procedure, shortened: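 The SH-SY5Y reporter protocol was run at 3 concentrations up to 38.3 uM (primary) or 11 concentrations (follow-up): 16 h compound, 100 nM thapsigargin for 4 h, then extracellular luciferase luminescence.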

[12] = target: Cytochrome P450 2C9 (Homo sapiens) (UniProt P11712); assay: qHTS Assay for Inhibitors and Substrates of Cytochrome P450 2C9 (AID 883; active = well fitted curve in the direction sought with a large enough effect; an effect the other way counts as inactive or inconclusive; note: potency is the fitted concentration of half-maximal effect; nearly all actives have a fitted effect of over 60% in size); conditions: recombinant CYP2C9, luciferin-H luminescence, 60 min; series mostly up to 57.1 µM
Cytochrome P450 2C9 (Homo sapiens), sequence (P11712 whole entry, looked up): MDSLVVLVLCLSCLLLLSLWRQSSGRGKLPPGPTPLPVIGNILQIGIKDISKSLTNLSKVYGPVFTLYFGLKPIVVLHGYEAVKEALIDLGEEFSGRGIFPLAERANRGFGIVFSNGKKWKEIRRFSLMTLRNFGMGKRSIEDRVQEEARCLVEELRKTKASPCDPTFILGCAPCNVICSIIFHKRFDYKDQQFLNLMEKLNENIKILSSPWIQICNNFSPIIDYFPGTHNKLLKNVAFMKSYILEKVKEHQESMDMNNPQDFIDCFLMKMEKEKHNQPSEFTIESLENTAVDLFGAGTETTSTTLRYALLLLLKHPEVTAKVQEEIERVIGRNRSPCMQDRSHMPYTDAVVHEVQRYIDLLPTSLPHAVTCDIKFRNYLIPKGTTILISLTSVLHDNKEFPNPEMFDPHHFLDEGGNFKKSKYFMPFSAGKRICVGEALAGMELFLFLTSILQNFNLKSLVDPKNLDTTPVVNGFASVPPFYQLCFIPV
Procedure, shortened: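 Human CYP2C9 (10nM) hydroxylated Luciferin-H (100uM, at its KM) to luciferin in 25mM KPO4. Compound was preincubated 10 min at 37C, then NADPH regeneration started a 60 min reaction at 37C. Luminescence was read after detection reagent, normalized to 57uM sulphaphenazole.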

[13] = target: Cytochrome P450 3A4 (Homo sapiens) (UniProt P08684); assay: qHTS Assay for Inhibitors and Substrates of Cytochrome P450 3A4 (AID 884; active = well fitted curve in the direction sought with a large enough effect; an effect the other way counts as inactive or inconclusive; note: potency is the fitted concentration of half-maximal effect; nearly all actives have a fitted effect of over 50% in size); conditions: recombinant CYP3A4, Luciferin-PPXE luminescence; series mostly up to 57.1 µM
Procedure, shortened: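 Luminescent readout of luciferin produced by CYP3A4 (20 nM) dealkylation of Luciferin-PPXE, 25 uM (its KM). NADPH-driven reaction ran 60 min at RT after 10 min compound preincubation; data scaled to 57 uM ketoconazole as 100% inhibition.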

[14] = qHTS Assay for Identification of Small Molecule Agonists for Hypoxia Response Element Signaling Pathway (AID 914; active = well fitted activation curve with a large enough effect in the signal ratio, with a control signal flat, not every such curve was filed as active; the % refers to the signal ratio; note: potency is the fitted concentration of half-maximal effect); conditions: ME-180 (cervical carcinoma) HRE-bla reporter, beta-lactamase ratio, CoCl2, 17 h; activation: active compounds read high
Procedure, shortened: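 Read-out: CCF4 FRET ratio of 460nm to 530nm emission (excitation 405nm) after 2.5 hours at room temperature, taken from HRE-bla ME-180 cells that had been exposed to compound and EC50 CoCl2 for 17 hours.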

[15] = target: Cytochrome P450 2C19 (Homo sapiens) (UniProt P33261); assay: qHTS Assay for Inhibitors and Substrates of Cytochrome P450 2C19 (AID 899; active = well fitted curve in the direction sought with a large enough effect; an effect the other way counts as inactive or inconclusive; note: nearly all actives have a fitted effect of over 60% in size; note: potency is the fitted concentration of half-maximal effect); conditions: recombinant CYP2C19, luciferin-H EGE luminescence; series mostly up to 57.1 µM
Cytochrome P450 2C19 (Homo sapiens), sequence (P33261 whole entry, looked up): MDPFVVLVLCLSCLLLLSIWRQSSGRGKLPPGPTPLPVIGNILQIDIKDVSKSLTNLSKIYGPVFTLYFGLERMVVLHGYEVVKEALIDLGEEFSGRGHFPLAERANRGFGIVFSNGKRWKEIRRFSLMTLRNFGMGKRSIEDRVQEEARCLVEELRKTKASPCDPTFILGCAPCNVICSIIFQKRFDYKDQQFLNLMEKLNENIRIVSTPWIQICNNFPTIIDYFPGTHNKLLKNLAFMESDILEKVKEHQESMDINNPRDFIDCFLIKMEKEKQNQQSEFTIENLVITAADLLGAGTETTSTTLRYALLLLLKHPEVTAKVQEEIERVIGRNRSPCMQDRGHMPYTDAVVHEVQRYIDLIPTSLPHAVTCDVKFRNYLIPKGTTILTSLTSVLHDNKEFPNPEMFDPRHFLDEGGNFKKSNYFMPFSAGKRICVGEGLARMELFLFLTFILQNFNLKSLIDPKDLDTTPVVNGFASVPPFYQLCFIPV
Procedure, shortened: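 Human CYP2C19 (5nM) with Luciferin-H EGE at 10uM (its KM) in 50mM KPO4 was preincubated with compound for 10 min at 37C. NADPH regeneration started a 60 min 37C reaction. Luciferin was read by luminescence, normalized to 57uM ketoconazole.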

Row | Compound | Potency [1] [µM] | activity change, negative = inhibition [2] [%] | Potency [3] | activity change, negative = inhibition [4] [%] | activity, negative = inhibition [5] [%] | Potency [6] [µM] | Potency [7] [µM] | Potency [8] | Potency [9] | Potency [10] | outcome [11] | Potency [12] | Potency [13] | Potency [14] | Potency [15]
1 | COc1ccc(-n2c(=O)c(C)nc3cnc(N(C)C)nc32)cc1 | > 11.4 | -8.91 | 6.31 µM (active) | 5.39 | -5.54 | > 9.22 | > 46 | inactive | inactive | inactive | inactive | – | – | – | –
2 | CN(C)c1ncc2nc(-c3ccc(F)cc3)c(=O)n(CCC#N)c2n1 | > 11.4 | 4.59 | 1.26 µM (active) | 8.55 | 23.5 | > 9.22 | > 46 | inactive | inactive | – | inactive | – | – | – | –
3 | Cn1c(=O)c(CCc2ccccc2)nc2cncnc21 | > 11.4 | -10.9 | 7.94 µM (active) | -3.66 | -13.2 | > 9.22 | > 46 | inactive | inactive | inactive | inactive | – | – | – | –
4 | COc1ccc(Oc2ncc3nc(-c4cccs4)c(=O)n(C)c3n2)cc1 | > 11.4 | 18.3 | 3.16 µM (active) | 28.2 | 27.9 | > 9.22 | > 46 | inactive | inactive | inactive | inactive | 3.16 µM (active) | 3.98 µM (active) | 3.16 µM (active) | –
5 | O=c1cnc2cnc(N3CCOCC3)nc2n1Cc1ccc(F)cc1 | > 11.4 | -5.88 | 3.98 µM (active) | -6.28 | 6.58 | > 9.22 | > 46 | inactive | inactive | inactive | inactive | – | – | – | 3.98 µM (active)
6 | COc1ccc(Oc2ncc3ncc(=O)n(Cc4cccs4)c3n2)cc1 | > 11.4 | -29.2 | 10 µM (active) | -6.6 | -28.6 | > 9.22 | > 46 | inactive | inactive | inactive | inactive | – | 3.16 µM (active) | – | –
7 | COc1ccc(-n2c(=O)c(C)nc3cnc(Nc4ccccc4)nc32)cc1 | > 11.4 | -25 | 5.01 µM (active) | 0.929 | -5.94 | > 9.22 | > 46 | inactive | inactive | inactive | inactive | – | – | – | –
8 | COCCn1c(=O)c(-c2ccc(F)c(F)c2)nc2cncnc21 | > 11.4 | -26.5 | 0.251 µM (active) | -12.1 | 0.716 | > 9.22 | > 46 | inactive | inactive | inactive | inactive | – | – | – | –
9 | COCCn1c(=O)c(-c2cn(C)c3ccccc23)nc2cncnc21 | > 11.4 | 1.74 | 0.398 µM (active) | -1.67 | -9.49 | > 9.22 | > 46 | inactive | – | inactive | inactive | – | 3.16 µM (active) | – | –
10 | Cn1c(=O)c(-c2ccc(F)cc2)nc2cncnc21 | > 11.4 | -16.1 | 0.158 µM (active) | -1.33 | -0.562 | > 9.22 | > 46 | inactive | inactive | inactive | inactive | – | – | – | –
11 | COc1ccc(Oc2ncc3nc(C)c(=O)n(CCC#N)c3n2)cc1 | > 11.4 | -15.5 | 25.1 µM (active) | 8.56 | -12.9 | > 9.22 | > 46 | inactive | inactive | – | inactive | – | – | – | –
12 | N#CCCn1c(=O)cnc2cnc(OCc3ccccc3)nc21 | > 11.4 | -4.07 | 12.6 µM (active) | 0.323 | -5.03 | > 9.22 | > 46 | inactive | inactive | – | inactive | – | – | – | inactive
13 | COc1ncc2ncc(=O)n(CCC#N)c2n1 | > 11.4 | 1.28 | 20 µM (active) | -1.77 | -9.79 | > 9.22 | > 46 | inactive | inactive | – | inactive | – | – | – | –
14 | Cc1nc2cnc(Nc3ccccc3)nc2n(Cc2cccs2)c1=O | > 11.4 | 6.83 | 1.58 µM (active) | 31.1 | 10.1 | > 9.22 | > 46 | inactive | inactive | inactive | inactive | – | 7.94 µM (active) | – | –
